Results as given in PMC5540273 (PLoS ONE, 2017).

Columns and labels:
Details in all cases: concentration: 1 μM, replicates: in singlicate; n = 1
ERBB2 = test system: ERBB2
ERBB3 = test system: ERBB3
ERBB4 = test system: ERBB4
ERK1 = test system: T1, ERK1
T1 construct: gene MAPK3

ERK2 = test system: T2, ERK2
T2 construct: gene MAPK1

ERK3 = test system: T3, ERK3
T3 construct: gene MAPK6

ERK4 = test system: T4, ERK4
T4 construct: gene MAPK4

ERK5 = test system: T5, ERK5
T5 construct: gene MAPK7

ERK8 = test system: T6, ERK8
T6 construct: gene MAPK15

ERN1 = test system: ERN1
FAK = test system: T7, FAK
T7 construct: gene PTK2

FER = test system: FER
FES = test system: FES
FGFR1 = test system: FGFR1
FGFR2 = test system: FGFR2
FGFR3 = test system: FGFR3
FGFR4 = test system: FGFR4
FGR = test system: FGR
FLT1 = test system: FLT1
FLT3-autoinhibited = test system: FLT3-autoinhibited
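Note: KINOMEscan kinase panel screen.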

Row | Structure (SMILES) | %Inh (ERBB2) | %Inh (ERBB3) | %Inh (ERBB4) | %Inh (ERK1) | %Inh (ERK2) | %Inh (ERK3) | %Inh (ERK4) | %Inh (ERK5) | %Inh (ERK8) | %Inh (ERN1) | %Inh (FAK) | %Inh (FER) | %Inh (FES) | %Inh (FGFR1) | %Inh (FGFR2) | %Inh (FGFR3) | %Inh (FGFR4) | %Inh (FGR) | %Inh (FLT1) | %Inh (FLT3-autoinhibited)
1 | Fc1cc(Cl)ccc1Nc1ccnc2cc(-c3ccc(CN4CCCCC4)o3)ccc12 [GW560116] | 1% | 31% | 4% | 0% | 0% | 0% | 8% | 0% | 0% | 0% | 0% | 5% | 0% | 0% | 0% | 0% | 0% | 31% | 15% | 0%
2 | Cc1c(O)cccc1Nc1ccnc2ccc(C(F)(F)F)cc12.Cl [GW466413] | 35% | 17% | 0% | 0% | 0% | 0% | 0% | 0% | 8% | 0% | 0% | 15% | 0% | 0% | 0% | 0% | 0% | 58% | 28% | 0%
3 | O=C(Nc1ccc2c(c1)OCO2)NC1CCN(c2ccnc(Nc3ccc(F)cc3)n2)C1 (stereo not shown) [GSK1379724] | 45% | 0% | 44% | 0% | 0% | 17% | 0% | 0% | 7% | 0% | 0% | 7% | 15% | 0% | 0% | 7% | 7% | 11% | 19% | 0%
4 | CCn1c(-c2cccnc2O)nc2cnccc21 [SB-736715] | 9% | 0% | 25% | 0% | 0% | 0% | 0% | 0% | 0% | 0% | 0% | 0% | 0% | 0% | 0% | 0% | 0% | 0% | 0% | 0%
5 | Cc1cc(N2Cc3ccccc3C2)nc(Nc2ccc(S(=O)(=O)N3CCOCC3)cc2)n1.Cl [GSK1669917] | 0% | 0% | 26% | 0% | 0% | 0% | 19% | 0% | 0% | 0% | 0% | 25% | 9% | 0% | 11% | 15% | 1% | 0% | 9% | 0%
6 | COc1ccc2nc(-c3cccc(C)n3)nc(Nc3ccncc3)c2c1 [GSK204919] | 0% | 0% | 30% | 2% | 3% | 10% | 15% | 0% | 37% | 0% | 0% | 14% | 17% | 0% | 7% | 20% | 20% | 27% | 28% | 3%
7 | Nc1nc(-c2nccs2)c(-c2ccnc3ccccc23)s1 [GW693542] | 36% | 0% | 27% | 6% | 0% | 0% | 18% | 0% | 0% | 0% | 0% | 15% | 0% | 8% | 0% | 0% | 8% | 9% | 24% | 0%
8 | Cn1ccc2ncnc(Oc3cccc(C(=O)Nc4ccccc4)c3)c21 | 18% | 18% | 0% | 0% | 21% | 0% | 4% | 5% | 6% | 29% | 5% | 8% | 4% | 0% | 0% | 0% | 6% | 5% | 54% | 15%
